Records with an inconclusive call do not appear. Calls of active or inactive are those of the source. Calls come from the whole dose curve; as a rule, active = well fitted curve in the direction sought with a large enough effect in the repeat runs; inconclusive = weak or mixed curves; inactive = no such curve, though single readings can be large; an effect the other way counts as inactive or inconclusive.
How the values were obtained:
[1] = qHTS RealTime-Glo MT Cell Viability Assay in HepG2 cells - 40 hour (AID 1224870); note: nearly all actives have a fitted effect of over 50% in size; note: potency is the fitted concentration of half-maximal effect
In short: (§1)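 Real-time viability: cells seeded at 600 per well together with NanoLuc and cell-permeant prosubstrate, compounds added after 5 h incubation. Luminescence tracked at 0, 8, 16, 24, 32 and 40 h of exposure.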

[2] = A CellTox Green Cytotoxicity Assay to monitor cytotoxicity in HEK293 cells - 40 hour (AID 1224871); note: nearly all actives have a fitted effect of over 45% in size; note: potency is the fitted concentration of half-maximal effect
In short: (§2)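 Cells (HEK293, 600/well) and dye reagent are dispensed together. After 5 h at 37 C, 23 nL compound is pinned in. Plates stay at 37 C for 40 h with fluorescence read at 0h, 8h, 16h, 24h, 32h and 40h.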

[3] = qHTS RealTime-Glo MT Cell Viability Assay in HEK293 cells - 16 hour (AID 1224872); note: nearly all actives have a fitted effect of over 50% in size; note: potency is the fitted concentration of half-maximal effect; for activity change, negative = cytotoxicity: top concentration of the series differs between compounds
In short: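 Viability tracked continuously by luminescence as live cells reduce a prosubstrate for NanoLuc; HEK293 cells preincubated 5 h, compound-treated at 37 C, and read at 0, 8, 16, 24, 32 and 40 h.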

[4] = qHTS RealTime-Glo MT Cell Viability Assay in HepG2 cells - 8 hour (AID 1224873); note: nearly all actives have a fitted effect of over 55% in size
In short: as §1

[5] = qHTS RealTime-Glo MT Cell Viability Assay in HEK293 cells - 40 hour (AID 1224874); conditions: RealTime-Glo luminescence; max response: hits give low values; note: nearly all actives have a fitted effect of over 50% in size; note: potency is the fitted concentration of half-maximal effect
In short: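 Real-time viability in HEK293: signal arises when living cells convert a prosubstrate for NanoLuc in the medium, so luminescence tracks viable cell number. Compound (23 nL, DMSO) added 5 h post-seeding; kinetic reads at 0–40 h, 37 C.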

[6] = A CellTox Green Cytotoxicity Assay to monitor cytotoxicity in HEK293 cells - 24 hour (AID 1224875); note: series mostly up to about 77 µM; nearly all actives have a fitted effect of over 45% in size
In short: as §2

[7] = A CellTox Green Cytotoxicity Assay to monitor cytotoxicity in HepG2 cells - 16 hour (AID 1224876); note: nearly all actives have a fitted effect of over 45% in size; note: potency is the fitted concentration of half-maximal effect
In short: (§3)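 Cells and non-lytic dye reagent are dispensed together (600 HepG2 cells/well) and incubated 5 h before DMSO compound transfer. Kinetic fluorescence is then recorded in the same wells during 40 h at 37 C.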

[8] = A CellTox Green Cytotoxicity Assay to monitor cytotoxicity in HepG2 cells - 24 hour (AID 1224878); note: nearly all actives have a fitted effect of over 45% in size; note: potency is the fitted concentration of half-maximal effect
In short: as §3

[9] = A CellTox Green Cytotoxicity Assay to monitor cytotoxicity in HepG2 cells - 40 hour (AID 1224879); note: nearly all actives have a fitted effect of over 40% in size; note: potency is the fitted concentration of half-maximal effect
In short: as §3

[10] = qHTS RealTime-Glo MT Cell Viability Assay in HepG2 cells - 32 hour (AID 1224877); note: nearly all actives have a fitted effect of over 55% in size
In short: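 Viability was tracked continuously by NanoLuc luminescence from prosubstrate reduced by living HepG2 cells, at successive time points over 40 h of compound exposure. Cells with reagent were preincubated 5 h at 37 °C before compound addition.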
% is set by controls: 0 for no effect and ±100 for the full control effect.

CCCC(=O)O[C@]1(C(=O)CCl)[C@@H](C)C[C@H]2[C@@H]3CCC4=CC(=O)C=C[C@]4(C)[C@@]3(F)C(=O)C[C@@]21C
inactive: Potency [1] | Potency [2] | Potency [3] | outcome [4] | max response [5] -19.8% | Potency [6] | Potency [7] | Potency [8] | Potency [9]

N#CC1(O)CCCCC1
inactive: Potency [1] | Potency [2] | Potency [3] | outcome [4] | max response [5] -16.1% | Potency [6] | Potency [7] | Potency [8] | Potency [9]

O=C(O)/C=C/c1ccc(Cn2ccnc2)cc1
inactive: Potency [1] | Potency [2] | Potency [3] | outcome [4] | max response [5] 2.89% | Potency [6] | Potency [7] | Potency [8] | Potency [9]

COc1ccc(COC=O)cc1
inactive: Potency [1] | Potency [2] | Potency [3] | outcome [4] | Potency [6] | Potency [7] | Potency [10] | Potency [8] | Potency [9]

COc1cccc(Br)c1
inactive: Potency [1] | Potency [2] | Potency [3] | outcome [4] | max response [5] -10% | Potency [6] | Potency [10]

CN(C)C(=O)C(CCN1CCC(O)(c2ccc(Cl)cc2)CC1)(c1ccccc1)c1ccccc1
inactive: outcome [4]
active: Potency [1] 23.9 µM | Potency [2] 26.8 µM | Potency [3] 8.49 µM | Potency [5] 10.7 µM | Potency [7] 10.7 µM | Potency [8] 15.1 µM | Potency [9] 23.9 µM

Cn1ccc2cc3c(cc21)CCN3C(=O)Nc1cccnc1
inactive: activity change, negative = cytotoxic [1] -0.975% [at 15.8 µM] | cytotoxicity increase [2] -10.7% [at 15.8 µM] | activity change, negative = cytotoxicity [3] -8.97% [at 15.8 µM] | viability change, negative = cytotoxic [4] -3.74% [at 15.8 µM] | max response [5] -5.83% | activity change [6] -2.97% [at 15.8 µM, hits give high values] | cytotoxicity increase [7] -8.93% [at 15.8 µM] | cytotoxicity [8] -8.65% [at 15.8 µM] | cytotoxicity increase [9] -12.1% [at 15.8 µM]

C=CC(=O)N1CCOCC1
inactive: Potency [1] | Potency [2] | Potency [3] | outcome [4] | max response [5] -1.69% | Potency [6] | Potency [7] | Potency [8] | Potency [9]

CCCC=O
inactive: Potency [1] | Potency [2] | Potency [3] | outcome [4] | max response [5] 6.1% | Potency [6] | Potency [7] | Potency [8] | Potency [9]

NCCN1CCNC1=O
inactive: Potency [1] | Potency [2] | Potency [3] | outcome [4] | max response [5] 0.993% | Potency [6] | Potency [7] | Potency [8] | Potency [9]

O=C(O)C1CCC1
inactive: Potency [1] | Potency [2] | Potency [3] | outcome [4] | max response [5] -0.0608% | Potency [6] | Potency [7] | Potency [10] | Potency [8] | Potency [9]

OCCN1C[C@H](O)[C@@H](O)[C@H](O)[C@H]1CO
inactive: Potency [1] | Potency [2] | Potency [3] | outcome [4] | max response [5] 3.53% | Potency [6] | Potency [7] | Potency [10] | Potency [8] | Potency [9]

N[C@@H](CS)C(=O)O
inactive: Potency [1] | Potency [2] | Potency [3] | outcome [4] | max response [5] 9.81% | Potency [6] | Potency [7] | Potency [10] | Potency [8] | Potency [9]
